The values below come from PubChem BioAssay (NCATS).

Structures are written as SMILES. Inconclusive results are not listed. Values without a mark were called inactive. Calls of active or inactive are those of the source. Calls follow the shape of the dose curve; as a rule, active = well fitted inhibition curve with a large enough effect; inconclusive = small, poorly fitted or top-dose-only effect; inactive = no such curve, though single readings can be large or run the other way.

Assay [1] deals with Zika virus NS2B-NS3 protease (unlinked complex). The assay can be described thus: Primary screen GU Rhodamine qHTS for Zika virus inhibitors: Unlinked NS2B-NS3 protease assay (AID 1347159). Also: nearly all actives have a fitted effect of over 60% in size. The gist of the method:
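Noncovalent NS2B hydrophilic domain–NS3 protease domain complex (25 nM) preincubated 15 min at room temperature with compounds (up to 114 microM) in 10 mM Tris-HCl pH 8.0, 0.01% Tween 20; 1.5 microM Rhodamine110 substrate added, fluorescence change over 15 min fitted to Hill equation.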

The subject of assay [2] is Zika virus NS2B-NS3 protease (linked construct). The assay can be described thus: Primary screen NINDS Rhodamine qHTS for Zika virus inhibitors (AID 1347160). Also: nearly all actives have a fitted effect of over 55% in size. The essentials: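 Purified linked NS2B-NS3 protease (NS2B hydrophilic domain joined to NS3 protease by flexible linker), 25 nM in 10 mM Tris-HCl pH 8.0, 0.01% Tween 20. Compounds titrated, 15 min preincubation at room temperature; 1.5 microM Rhodamine110 substrate, FITC fluorescence change over 15 min.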
% is scaled to controls: 0 for no effect and ±100 for the full control effect.

Regarding `O=c1ccn(C2OC(CO)C(O)C2O)c(=O)[nH]1` (centres undefined), the Potency result in assay [1] and in assay [2] was “inactive” each time.

`CC(=O)O[C@H]1CC[C@@]2(CI)C(=CC[C@@H]3[C@@H]2CC[C@]2(C)[C@@H]([C@H](C)CCCC(C)C)CC[C@@H]32)C1`: the activity change, negative = inhibition in assay [1] is 13.5% [at 19.1 µM]; in assay [2], 7.05% [at 10.7 µM].

Take `CC1(C)CC[C@]2(C(=O)O[C@@H]3O[C@H](CO)[C@@H](O)[C@H](O)[C@H]3O)CC[C@]3(C)C(=CCC4[C@@]5(C)C[C@@H](O)[C@H](O)C(CO)(CO)C5CC[C@]43C)C2[C@@H]1O` (some centres undefined): the Potency entry in assay [1] and in assay [2] was “inactive” each time.

With `CC(=O)O[C@H]1[C@H](Oc2ccccc2COC(=O)C2(O)C=CCCC2=O)O[C@H](CO)[C@@H](O)[C@@H]1O` (some centres undefined), the Potency entry in assay [1] and in assay [2] was “inactive” each time.

With `CC(=O)O[C@@H]1C[C@@]23C[C@@]24CC[C@H](OC2OC[C@@H](O)[C@H](O)[C@H]2O)C(C)(C)[C@@H]4CC[C@H]3[C@]2(C)CC3OC4(C[C@@H](C)C3[C@@]12C)OCC1(C)OC14` (some centres undefined), the Potency result in assay [1] and in assay [2] was “inactive” each time.

Regarding `CNC(=O)c1ccc2cc([C@@]3(O)CCn4cncc43)ccc2c1`, the Potency result in assay [1] and in assay [2] was “inactive” each time.

On to `COC(=O)C1(Cc2ccc(O)cc2)OC(=O)C(OC)=C1c1ccc(O)cc1` (centres undefined), for which the Potency entry in assay [1] and in assay [2] was “inactive” in each case.

On to `NC1CCC(N[C@@H]2C[C@H]2c2ccccc2)CC1` (some centres undefined), for which the Potency entry in assay [1] and in assay [2] was “inactive” each time.

As for `C=CC(C)(O)CC/C=C(/C)C(=O)OC1C(OC2OCC(OC3OC(CO)C(O)C(O)C3O)C(OC3OCC(O)C(OC4OC(C)C(O)C(O)C4O)C3O)C2O)COC(OC(=O)C23CCC(C)(C)CC2C2=CCC4C5(C)CCC(OC6OC(CO)C(OC7OC(CO)C(O)C(OC8OCC(O)C(O)C8O)C7O)C(O)C6O)C(C)(C)C5CCC4(C)C2(C)CC3O)C1O` (centres undefined), the figures for the activity change, negative = inhibition in assay [1] and in assay [2] were 23.5% [at 19.1 µM] and 4.71% [at 10.7 µM], respectively.

On to `C[C@@H](OC(=O)/C=C/c1ccc(O)cc1)C1=C[C@]2(C=C[C@@H]3C(C(=O)O)=CO[C@@H](O[C@@H]4O[C@H](CO[C@@H]5O[C@H](CO)[C@@H](O)[C@H](O)[C@H]5O)[C@@H](O)[C@H](O)[C@H]4O)[C@@H]32)OC1=O`, for which the Potency result in assay [1] and in assay [2] was “inactive” each time.

For `COc1cc(/C=C/C(=O)OC2[C@H](O)CC(O)(C(=O)O)C[C@H]2O)ccc1O` (some centres undefined), the Potency entry in assay [1] and in assay [2] was “inactive” throughout.

With `CN[C@@H]1[C@@H](O)[C@@H](O[C@@H]2[C@@H](O)[C@H](O[C@H]3O[C@H](CN)[C@@H](O)[C@H](O)[C@H]3O)[C@@H](N)C[C@H]2NC(=O)[C@@H](O)CN)OC[C@]1(C)O`, the Potency result in assay [1] and in assay [2] was “inactive” in each case.

For the compound `COc1ccc([C@H]2Cc3cccc(O)c3C(=O)O2)cc1`, the Potency entry in assay [1] and in assay [2] was “inactive” throughout.

As for `C=C1CCC[C@]2(C)C[C@]3(O)OC(=O)C(C)=C3C[C@@H]12`, the Potency result in assay [1] and in assay [2] was “inactive” each time.

With `COc1ccc2c(c1)OC[C@]1(O)c3cc4c(cc3O[C@H]21)OCO4`, the Potency entry in assay [1] and in assay [2] was “inactive” each time.

As for `Nc1nonc1C(=Nc1ccc(F)c(Cl)c1)NO`, the Potency result in assay [1] and in assay [2] was “inactive” in each case.

With `CC1=C2C(=O)C=C(CO)[C@@H]2[C@H]2OC(=O)[C@H](C)[C@@H]2[C@@H](O)C1`, the Potency result in assay [1] and in assay [2] was “inactive” each time.

As to `CN1C(=O)c2ccccc2-n2c(nc3ccccc3c2=O)[C@@]12O[C@H]2c1ccccc1`, the Potency result in assay [1] and in assay [2] was “inactive” each time.

`CC1=CC(=O)OC(C)(CC(C)(O)C(=O)O)C1` (centres undefined): the Potency entry in assay [1] and in assay [2] was “inactive” in each case.

For `CC1CCC2(C)C(CC(O)C(O)C23CO3)C1(C)CCC1=CC(=O)OC1O` (centres undefined), the Potency result in assay [1] and in assay [2] was “inactive” in each case.

As for `CC(=O)c1c(C)cc(O[C@@H]2O[C@H](CO)[C@@H](O)[C@H](O)[C@H]2O)cc1O`, the Potency result in assay [1] and in assay [2] was “inactive” throughout.

With `CCC(=O)N[C@@H]1Cc2ccccc2[C@H](c2ccccc2)C1`, the Potency result in assay [1] and in assay [2] was “inactive” each time.

Consider `Cc1c(-c2ccnn2C)cc(C(=O)NCc2ccc(S(C)(=O)=O)cn2)c(=O)n1-c1cccc(C(F)(F)F)c1`, for which the Potency entry in assay [1] and in assay [2] was “inactive” each time.

Turning to `CC1OC(OC2C(C)OC(OC3C(OC(=O)/C=C/c4ccc(O)cc4)C(CO)OC(OC4(COC(=O)/C=C/c5ccc(O)cc5)OC(CO)C(O)C4O)C3OC3OCC(O)(CO)C3O)C(O)C2O)C(O)C(O)C1O` (centres undefined), the Potency result in assay [1] and in assay [2] was “inactive” each time.

As to `CC1=C2C(=O)O[C@@H](c3ccoc3)[C@]2(C)CCC1`, the Potency entry in assay [1] and in assay [2] was “inactive” throughout.

Regarding `O=C(c1ccc(C#Cc2cccc(F)c2)cn1)N1CC2CC2C1` (centres undefined), the Potency result in assay [1] and in assay [2] was “inactive” throughout.

In the case of `COc1c2c(c(C)c3c1C(=O)OC3)O[C@@]1(C)C[C@@H](O)[C@]34O[C@](OC)(CC[C@]3(C)[C@H]1C2)OC4(C)C`, the Potency entry in assay [1] and in assay [2] was “inactive” throughout.
